BJeLR viability = kills HRASV12-expressing BJeLR cells; BJeLR (HRASV12) viability, CellTiter-Glo ATP luminescence, 48 h; inhibition, % (no concentration beside the values); 300,000 compounds, 0.17% hits; AID 1554; in the data active = inhibition above about 50%; inconclusive = no clear call, values can overlap the other calls
Bead autofluor = compound fluorescence in toxin protease inhibitor counterscreen. AID 624483. compound autofluorescence counterscreen, microsphere flow cytometry; hits give high values. fluorescence intensity (test concentration not listed). 360,000 compounds, 3.1% hits; in the data active = fluorescence intensity above about 16000; inconclusive = no clear call, values can overlap the other calls
3CLpro inhibitor = SARS-CoV 3CLpro protease inhibition. P0C6X7. recombinant SARS-CoV 3CLpro, quenched FRET peptide cleavage. inhibition, % at 6 µM. 290,000 compounds, 0.14% hits. AID 1706; in the data active = inhibition above about 12%
BoNT A protease = blocks Botulinum neurotoxin A light chain protease. multiplex microsphere protease substrate cleavage, flow cytometry. inhibition, % at 10 µM. 360,000 compounds, 0.17% hits. AID 588499; note: plate controls were buffer without enzyme for full effect and enzyme alone for no effect
Anthrax LF prot = inhibitors of Bacillus anthracis lethal factor protease | multiplex microsphere protease cleavage assay, LF | inhibition, % at 10 µM | 360,000 compounds, 0.12% hits | AID 588501; note: plate controls were buffer without enzyme for full effect and enzyme alone for no effect
BoNT F protease = blocks Botulinum neurotoxin F light chain protease; Multiplex microsphere protease cleavage assay, flow cytometry; inhibition, % at 10 µM; 360,000 compounds, 0.22% hits; AID 588497; in the data active = inhibition above about 35%, passing the limit was not always enough; inconclusive = no clear call, values can overlap the other calls; note: plate controls were buffer without enzyme for full effect and enzyme alone for no effect
The depositor's hits bear a star; ! = not active in a repeat. Only some compounds are listed: those with a hit (about 3.6% of all), similar ones and a draw of the others. Cut-off read from the data, not from the text of the source, unless noted: active = inhibition above about 30%; inconclusive = no clear call, values can overlap the other calls; inactive = below that.

For Cc1ccc(Cn2nnc(C(=O)Nc3cccc(C)c3C)c2N)cc1 the results were BJeLR viability 19, Bead autofluor 19408*, 3CLpro inhibitor 2, BoNT A protease inconclusive, Anthrax LF prot 1 and BoNT F protease 2.
For Cc1oc(-c2ccc(Cl)cc2)nc1CN1CCCC(C(=O)NCc2cccnc2)C1 (stereo not given) the results were BJeLR viability 15, Bead autofluor 10409, 3CLpro inhibitor 2, BoNT A protease -2, Anthrax LF prot 0 and BoNT F protease -1.
`COc1ccc(-c2nnc(SCC(=O)/C(C#N)=C(\C)N)o2)cc1` gave BJeLR viability 2, Bead autofluor 24309*, 3CLpro inhibitor 1, BoNT A protease inconclusive, Anthrax LF prot 0 and BoNT F protease -2.
For Cc1csc2ncc(C(=O)N3CCCc4ccccc43)c(=O)n12 the results were BJeLR viability 1, Bead autofluor 5816, 3CLpro inhibitor -1, BoNT A protease 0, Anthrax LF prot -6 and BoNT F protease 0.
`CN(C(=S)NC(=O)C1(C)CC1(Cl)Cl)c1ccccc1` (stereo not given) gave BJeLR viability -7, Bead autofluor 23191*, 3CLpro inhibitor 6, BoNT A protease 0, Anthrax LF prot 1 and BoNT F protease -4.
Screening Cc1cc(C)cc(NC(=O)COc2coc(CN3CCc4ccccc4C3)cc2=O)c1 returned BJeLR viability -2.
Screening C=CCn1c(NCc2ccccc2O)nc2ccccc21 returned BJeLR viability 6, Bead autofluor 2781, 3CLpro inhibitor -5, BoNT A protease 0, Anthrax LF prot -14 and BoNT F protease inconclusive.
COc1cccc2c1OC[C@@H](CO)[C@H]2N(C)C(=O)Nc1ccc(Cl)cc1 was read as BJeLR viability 6, Bead autofluor 21011*, 3CLpro inhibitor -1, BoNT A protease 6, Anthrax LF prot -1 and BoNT F protease 10.
Screening COc1cccc(NC(=S)N2CCN(C/C=C/c3ccccc3)CC2)c1 returned BJeLR viability 6, Bead autofluor 22410*, 3CLpro inhibitor -4, BoNT A protease -2, Anthrax LF prot -3 and BoNT F protease -6.
Screening CCN(c1ccc(OC)cc1)S(=O)(=O)c1csc(C(=O)N2CCCC2)c1 returned BJeLR viability -4, Bead autofluor 5582, 3CLpro inhibitor -2, BoNT A protease 2, Anthrax LF prot -1 and BoNT F protease -1.
`COc1ccc(Br)cc1CN(C)C(=O)CNC(=O)c1ccc2ccccc2c1` gave BJeLR viability -6, Bead autofluor 3926, 3CLpro inhibitor 2, BoNT A protease -1, Anthrax LF prot 11 and BoNT F protease -16.
`CCOC(=O)Cc1c(C)nc2c(C#N)c[nH]n2c1=O` gave BJeLR viability 18, Bead autofluor 23050*, 3CLpro inhibitor -1, BoNT A protease -1, Anthrax LF prot 3 and BoNT F protease -2.
Screening CCOc1cc([C@H]2[C@@H]3CCCC[C@]3(O)CCN2CC(=O)NCc2ccco2)ccc1O returned BJeLR viability -5, Bead autofluor 22611*, 3CLpro inhibitor 11, BoNT A protease 0, Anthrax LF prot -7 and BoNT F protease -2.
Screening O=C(N/N=C/c1ccc(-c2ccc(S(=O)(=O)Nc3ncccn3)cc2)o1)c1cc2ccccc2cc1O returned BJeLR viability 0, Bead autofluor 3223, 3CLpro inhibitor -3, BoNT A protease 0, Anthrax LF prot 3 and BoNT F protease 6.
CC(=O)Nc1ccc(S(=O)(=O)N2CCN(C)CC2)cc1 was read as BJeLR viability -5, Bead autofluor 23174*, 3CLpro inhibitor 3, BoNT A protease -2, Anthrax LF prot 0 and BoNT F protease -4.
`C=CCSc1[nH]c(=O)cc(C)c1C(N)=O` gave BJeLR viability -1, Bead autofluor 19287*, 3CLpro inhibitor -3, BoNT A protease 2, Anthrax LF prot -2 and BoNT F protease 4.
For CCOc1ccccc1C1C(C#N)=C(N)Oc2cc(N)ccc21 (stereo not given) the results were BJeLR viability -1, Bead autofluor 21823*, 3CLpro inhibitor 3, BoNT A protease 3, Anthrax LF prot -7 and BoNT F protease 0.
Screening O=C(Nc1ccon1)c1cc2ccccc2oc1=O returned BJeLR viability 2, Bead autofluor 20901*, 3CLpro inhibitor -2, BoNT A protease -1, Anthrax LF prot -2 and BoNT F protease -2.
`COc1ccc(CNC(=O)[C@H](C)NC(=O)C2CCN(S(=O)(=O)c3ccc(C)cc3)CC2)cc1` gave BJeLR viability 6, Bead autofluor 18265*, 3CLpro inhibitor -2, BoNT A protease inconclusive, Anthrax LF prot -9 and BoNT F protease 6.
CCc1sc(C(=O)NCc2cc(C)n(C)n2)cc1Br was read as BJeLR viability 4, Bead autofluor 8516, 3CLpro inhibitor 0, BoNT A protease 0, Anthrax LF prot -4 and BoNT F protease -3.
Screening N#Cc1ccc(C(=O)Nc2ccc(N3CCN(C(=O)c4ccco4)CC3)cc2)c(F)c1 returned BJeLR viability 5, Bead autofluor 24354*, 3CLpro inhibitor 0, BoNT A protease -2, Anthrax LF prot 0 and BoNT F protease -7.
CCOc1ccc(C(=O)N/N=C/c2ccc(-c3ccc(S(=O)(=O)Nc4ncccn4)cc3)o2)cc1 was read as BJeLR viability 14, Bead autofluor 22776*, 3CLpro inhibitor 1, BoNT A protease 1, Anthrax LF prot -1 and BoNT F protease -1.
Screening CCOc1cccc(-c2cc(C(=O)N3N=C(C)CC3(O)C(F)F)c3ccccc3n2)c1 (stereo not given) returned BJeLR viability 0, Bead autofluor 4253, 3CLpro inhibitor 2, BoNT A protease 0, Anthrax LF prot 6 and BoNT F protease -1.
For COC(=O)c1cccc(S(=O)(=O)N2CCCC2)c1 the results were BJeLR viability -1, Bead autofluor 2380, 3CLpro inhibitor -3, BoNT A protease 0, Anthrax LF prot -2 and BoNT F protease 2.
For CC(C)(C)c1cnnn1-c1ccc(C=O)cc1 the results were BJeLR viability -4, Bead autofluor 24224*, 3CLpro inhibitor 5, BoNT A protease -3, Anthrax LF prot -4 and BoNT F protease -4.
COC(=O)c1cc2sccc2n1Cc1ccc(C)cc1 was read as BJeLR viability 5, Bead autofluor 24673*, 3CLpro inhibitor -1, BoNT A protease -2, Anthrax LF prot 0 and BoNT F protease -3.
`O=C(c1ccc2ncsc2c1)N1CCCCC1` gave BJeLR viability -2, Bead autofluor 5822, 3CLpro inhibitor -5, BoNT A protease 1, Anthrax LF prot 4 and BoNT F protease 3.
`Cc1cc(C)c2nc(C(F)(F)F)c(C#N)c(N)c2c1` gave BJeLR viability 15, Bead autofluor 3232, 3CLpro inhibitor 4, BoNT A protease 0, Anthrax LF prot -3 and BoNT F protease -1.
`Cc1nn(-c2ccccc2)c(C)c1NC(=O)COc1ccc([N+](=O)[O-])cc1` gave BJeLR viability -4, Bead autofluor 7852, BoNT A protease -4, Anthrax LF prot -3 and BoNT F protease -9.

Source: PubChem
